# Compound activity: PubChem, National Center for Advancing Translational Sciences (NCATS)
# This is a sample that favours compounds with a hit; in the whole collection about 3.9% have one here.
# TGFb SMAD3 inh = qHTS for Inhibitors of TGF-b; AID 588855, 2011; hit rate 1.2% among 410,000; HepG2 CAGA-GFP TGF-b/SMAD3 reporter, GFP fluorescence, 18 h; TGF-beta stimulated, 500 pg/mL final; Potency, µM (series often up to 46.1 µM), for inactives: at the top dose activity, negative = inhibition, actives largely listed as inhibitors; also: % is scaled to controls: 0 for no effect and ±100 for the full control effect; nearly all actives have a fitted effect of over 65% in size
#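 Inhibition was scored as loss of TGF-beta-induced (500 pg/mL final, 18 hours, 37 degrees C) GFP in HEPG2 cells carrying a CAGA-GFP reporter, in DMEM with 1% FBS. Well GFP was summed per cell; Activity was normalised to unstimulated and stimulated DMSO wells, then concentration-response fitting.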
# ATXN2 expr inh = Primary qHTS for Inhibitors of ATXN expression. HEK-293 ATXN2-luciferase reporter, luminescence, 24 h. Potency, µM (doses to about 57 µM), for the others: at the top dose activity change, negative = inhibition, actives largely listed as inhibitors. hit rate 0.72% among 360,000. AID 1745845, 2022; also: % is scaled to controls: 0 for no effect and ±100 for the full control effect; nearly all actives have a fitted effect of over 55% in size
#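 ATXN2-luciferase reporter cells (luciferase flanked by upstream and downstream ATXN2 gene portions) were treated 24 h at 37 °C with compounds at up to 57 uM. SteadyGlo luminescence gave expression; GF-AFC fluorescence gave viability.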
# HT1080 IDH1KD tx = qHTS for induction of synthetic lethality in tumor cells producing 2HG: qHTS for the HT-1080-IDH1KD cell line; HT-1080 IDH1 knockdown viability, ATP luminescence, 48 h; Potency, µM (series often up to 46.1 µM), inactives show top-dose activity, negative = toxicity, most hits filed as cytotoxic; hit rate 2% among 360,000; AID 686971, 2013;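 also: 0% = DMSO wells and -100% = cell-free medium wells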
#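 Luminescent ATP read-out (CellTiter-Glo, 10 min at room temperature) after 48 h compound exposure at 37 °C gave viability of IDH1-knockdown HT-1080 cells. Activity was normalised to DMSO and cell-free wells, then fitted as concentration-response curves.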
# HT1080NT lethal = qHTS for induction of synthetic lethality in tumor cells producing 2HG: qHTS for the HT-1080-NT fibrosarcoma cell line; HT-1080-NT fibrosarcoma viability, CellTiter-Glo ATP luminescence, 48 h; Potency, µM (highest dose often 46.1 µM), for inactives: at the top dose activity, negative = less viability, usual class: cytotoxic; hit rate 1.6% among 360,000; AID 686970, 2013;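 also: NT is the 2HG producing partner of a matched IDH1 knockdown line; 0% = DMSO-treated cells and -100% = media-only wells without cells; nearly all actives have a fitted effect of over 55% in size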
#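 750 cells/well, RPMI + 5% FBS; 2 h settle, compound pin-transfer, 48 h at 37 degrees C. CellTiter-Glo 10 min RT, luminescence. Normalized to DMSO and media-only wells.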
# HepG2 tox = qHTS for Inhibitors of TGF-b: Cytotox Counterscreen; hit rate 0.76% among 410,000; HepG2 CAGA-GFP viability, ATP luminescence, 18 h; AID 588856, 2011; Potency, µM (series often up to 46.1 µM), inactives show at the highest dose activity change, negative = cytotoxicity, hits mostly cytotoxic
#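 HepG2 CAGA-GFP cells (1000/well, DMEM with 1% FBS) received compound, then TGF-beta at 500 pg/mL final, and were incubated 18 hours at 37 degrees C. Viability was read by CellTiter-Glo luminescence. Media-only wells were set as complete cell-killing and DMSO as no toxicity.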
# S2 tox = Viability Counterscreen for Primary qHTS for Inhibitors of ATXN expression. S2 cells (HEK-293 line with an ATXN2-luciferase reporter) viability, CellTiter-Fluor protease fluorescence, 24 h. Potency, µM (highest dose often 56.7 µM), most hits filed as cytotoxic. hit rate 0.49% among 400,000; also: nearly all actives have a fitted effect of over 40% in size
# An asterisk follows results filed as active; i = inactive; ? = inconclusive; / = no result given. Calls follow the shape of the dose curve; as a rule, active = well fitted curve in the direction sought with a large enough effect; inconclusive = small, poorly fitted or top-dose-only effect, or another doubt; inactive = no such curve, though single readings can be large; an effect the other way counts as inactive or inconclusive. Potency is read from the fitted curve at half-maximal effect.
SMILES,TGFb SMAD3 inh,ATXN2 expr inh,HT1080 IDH1KD tx,HT1080NT lethal,HepG2 tox,S2 tox
O=[N+]([O-])c1ccc(-c2nc(C(Cl)Cl)c3ccccc3n2)cc1,2%,4µM*,11%,-4%,-26%,?
COc1cccc(-c2ncn(CCc3ccccc3OC)c2C(C)C)c1,/,?,15µM*,13µM*,/,11µM*
COc1ccc(CN2CC[C@H]3C=CC[C@@H](C(=O)Nc4ccccc4)[C@H]3C2=O)cc1OC,-13%,/,/,/,0%,/
N#Cc1nc(-c2ccc(OCc3ccccc3Cl)cc2)oc1N1CCCCCC1,17%,/,/,/,7%,/
Cc1cnc(SCC2CCCO2)nc1C1CCCN(Cc2cc3c(cc2Cl)OCO3)C1 (stereo unspecified),/,/,/,/,/,i
CCCC(=O)NC(c1ccccc1Cl)c1ccc2cccnc2c1O (stereo unspecified),?,3.2µM*,?,?,-3%,i
Cc1ccc(-c2nnn(CC(=O)Nc3ccc(S(=O)(=O)N4CCC(C)CC4)cc3)n2)cc1,?,-32%,12µM*,23µM*,-59%,i
Cc1cc(C(=O)Nc2cccc(-c3nc(CNC(=O)c4ccc[n+]([O-])c4)c(C)o3)c2)c(C)o1,/,/,/,/,/,i
CCCCCCCCc1ccc(CCC(N)(CO)CO)cc1,/,31µM*,/,/,/,/
O=C(N/N=C/c1cc([N+](=O)[O-])ccc1O)c1cccc2cc[nH]c12,13µM*,3.2µM*,9.2µM*,?,-83%,?
c1cc(CNc2ccc3c(c2)OCO3)ccn1,3%,26%,5%,8%,1%,i
CC(=O)c1ccc(Nc2cc(C)nc3c(C)cccc23)cc1,-19%,/,3.7µM*,5.2µM*,-21%,?
CCOC(=O)Nc1ccc2c(c1)C(=NNC(N)=S)c1ccccc1-2,?,?,?,?,8.9µM*,/
Cc1ccc(S(=O)(=O)O/N=C2\CCCc3ccccc32)cc1,6%,-4%,2%,-1%,5%,i
CCOC(=O)C1=C(N)Oc2ccc3ccccc3c2C1c1ccc(O)c(OC)c1 (stereo unspecified),?,-29%,?,21µM*,-24%,i
COc1cccc(CN2CCN(Cc3cc4ccccc4[nH]3)CC2CCO)c1 (stereo unspecified),22µM*,/,-1%,20%,17%,i
COc1cccc(-c2cccc(-c3nc(C(=O)NCc4ccc(Oc5ccccc5)cc4)cc4c3[C@H](CCO)N(S(=O)C(C)(C)C)C4)c2)c1 (stereo partly specified),?,?,?,?,-102%,?
Cc1ccc(CN2C(=O)c3ccccc3C2C(=O)NC2CCCCCC2)cc1 (stereo unspecified),0%,-4%,/,/,4%,?
Cc1cc(C)c2nc(N(CCCN(C)C)C(=O)c3ccc4c(c3)OCCO4)sc2c1,?,?,?,12µM*,-118%,?
COc1ccc2oc(=O)c(C(=O)NCCc3c(C)[nH]c4c(C)cccc34)cc2c1,2%,1%,/,/,-5%,i
NC(=O)c1ncn([C@@H]2O[C@H](CO)[C@@H](O)[C@@H]2O)n1,/,44%,/,/,/,/
CCCOc1cccc(OCC(=O)Nc2nc3ccccc3[nH]2)c1,0%,-13%,4%,10%,-36%,i
CCOC(=O)c1ccc(N2C(=O)c3n[nH]c(-c4ccco4)c3C2c2ccc(OCC)cc2)cc1 (stereo unspecified),7.1µM*,/,/,/,-76%,/
COC(=O)C1=C(C)N(Cc2ccccc2)C(=NCc2ccccc2)N[C@H]1c1ccccc1,?,?,-22%,-28%,14µM*,?
CCOc1ccccc1NC(=O)C(OC(=O)c1ccc(O)cc1)c1ccccc1 (stereo unspecified),?,-2%,23µM*,?,-28%,i
SMILES,TGFb SMAD3 inh,ATXN2 expr inh,HT1080 IDH1KD tx,HT1080NT lethal,HepG2 tox,S2 tox
O=C1[C@@H]2[C@H]3CC[C@H](C3)[C@@H]2C(=O)N1CCCCN1CCN(c2ncccn2)CC1,/,-6%,/,/,/,i
CCN(CC)C1CCN(C(=O)c2cnn(-c3nccc(-c4ccco4)n3)c2C(C)C)C1 (stereo unspecified),/,/,/,/,/,i
COc1ccc2c(CNCc3ccco3)c(C(=O)O)n(Cc3ccccc3)c2c1,0%,-15%,/,/,0%,?
CCc1ccc(N=C2NC(=O)CC(C(=O)Nc3ccc(OC)cc3)S2)cc1 (stereo unspecified),-28%,-24%,/,/,-12%,i
N#C/C(=C/c1ccc(N2CCOCC2)o1)c1ccc(Br)cc1,166%,-1%,?,?,-47%,i
Cc1c(C(=O)N2CCCC2)sc2ncnc(NCCN(C)C)c12,/,/,/,/,/,i
O=C(/C=C/c1cccc([N+](=O)[O-])c1)n1cnc2ccccc21,?,?,2.6µM*,?,-20%,/
CC(C)(C)NCC(O)COc1ccccc1C(=O)CCc1ccccc1 (stereo unspecified),?,?,?,16µM*,-44%,?
CCN1CCN(c2oc(-c3ccc(COc4ccccc4C)o3)nc2C#N)CC1,35%,-30%,/,/,-32%,i
COc1ccc(CC(=O)NC2CCCc3ccccc32)cc1 (stereo unspecified),14%,-15%,7%,13%,21%,/
CCCc1nnc(NC(=O)c2nc(S(=O)(=O)Cc3ccc(C)cc3)ncc2Cl)s1,?,?,?,-24%,-111%,/
CCCOC(=O)/C(=C\c1ccc([N+](=O)[O-])o1)NC(=O)c1ccccc1,?,-28%,-27%,-10%,-58%,?
O=C(Nc1ccc(S(=O)(=O)Nc2ccccc2)cc1)C1COc2ccccc2O1 (stereo unspecified),13µM*,-24%,?,?,-26%,i
